# Data reported in PubChem BioAssay (EPA / NIEHS).
# Inconclusive results are not listed. The source made the active and inactive calls. Rule for the calls, unless noted: active = hit-call score of the fitted dose curve at least 0.9, where 1 is the maximum; inconclusive = response in the unintended direction; inactive = score below 0.9.
# Columns and labels:
# [1] = CPHEA_Stoker_NIS_Cytotoxicity: Cytotoxicity Assessment for CPHEA's Radioactive Iodide Uptake (RAIU) Assay for Sodium/Iodide Symporter (NIS) Inhibition, Stoker and Laws Labs (AID 2283897);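 for AC50: active means loss of ATP signal versus DMSO meaning cytotoxicity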
# In short: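 hNIS-HEK293T-EPA human kidney cells were exposed for 2 hours at room temperature to test chemicals (0.001–100uM, 0.5% final DMSO) in HEPES-buffered HBSS, pH 7.4. Viability was read as ATP content by luciferase bioluminescence, loss of signal versus DMSO.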
# [2] = CEETOX_H295R_11DCORT_noMTC: CeeTox H295R High-throughput Steroidogenesis Assay for 11-Deoxycortisol (11DCORT), maximum tolerated concentration (MTC) filtered results only (AID 2283911; active = hit-call score of the fitted dose curve at least 0.9, where 1 is the maximum; inactive = score below 0.9); conditions: actives raise or lower the signal
# In short: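 HPLC-MS/MS read-out of 11-deoxycortisol after MTBE extraction of H295R medium. Cells: forskolin 10 uM pre-stimulation 48 h, chemical 48 h, 0.1% DMSO final. Bidirectional fit vs DMSO baseline; no MTC filtering.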
# [3] = CEETOX_H295R_OHPREG_noMTC: CeeTox H295R High-throughput Steroidogenesis Assay for OH-Pregnenolone (OHPREG), maximum tolerated concentration (MTC) filtered results only (AID 2283912; active = hit-call score of the fitted dose curve at least 0.9, where 1 is the maximum; inactive = score below 0.9); conditions: actives raise or lower the signal
# In short: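 Steroidogenesis in H295R cells (OECD 456, modified): after 48 h forskolin priming and 48 h chemical treatment, secreted 17alpha-hydroxypregnenolone is measured by HPLC-MS/MS. Activity is fitted in both directions against DMSO; concentrations are not filtered by MTT-based MTC.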
# [4] = CEETOX_H295R_OHPROG_noMTC: CeeTox H295R High-throughput Steroidogenesis Assay for OH-Progesterone (OHPROG), maximum tolerated concentration (MTC) filtered results only (AID 2283914; active = hit-call score of the fitted dose curve at least 0.9, where 1 is the maximum; inactive = score below 0.9); conditions: actives raise or lower the signal
# In short: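 Forskolin 10 uM, 48 h prestim → test cmpd in DMSO (0.1% final), 48 h → medium MTBE extraction → LC-MS/MS quant of 17alpha-OH-progesterone. Bidirectional fit vs DMSO; no MTT-based MTC filtering.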
# [5] = CEETOX_H295R_CORTISOL_noMTC: CeeTox H295R High-throughput Steroidogenesis Assay for Cortisol, maximum tolerated concentration (MTC) filtered results only (AID 2283916; active = hit-call score of the fitted dose curve at least 0.9, where 1 is the maximum; inactive = score below 0.9); conditions: actives raise or lower the signal
# In short: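 Cortisol secretion measured by LC-MS/MS after 48 h chemical treatment (final 0.1% DMSO) of forskolin-primed (10 uM, 48 h) H295R cells; gain or loss fitted relative to DMSO, without maximum-tolerated-concentration filtering.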
# [6] = CEETOX_H295R_CORTIC_noMTC: CeeTox H295R High-throughput Steroidogenesis Assay for Corticosterone (CORTIC), maximum tolerated concentration (MTC) filtered results only (AID 2283917; active = hit-call score of the fitted dose curve at least 0.9, where 1 is the maximum; inactive = score below 0.9); conditions: actives raise or lower the signal
# In short: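 Following OECD 456 with minor changes, H295R cultures received 10 uM forskolin for 48 h, then test chemical at 0.1% DMSO for 48 h. Media steroids were extracted and measured by LC-MS/MS.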
# [7] = CEETOX_H295R_DOC_noMTC: CeeTox H295R High-throughput Steroidogenesis Assay for DOC, maximum tolerated concentration (MTC) filtered results only (AID 2283918; active = hit-call score of the fitted dose curve at least 0.9, where 1 is the maximum; inactive = score below 0.9); conditions: actives raise or lower the signal
# In short: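 11-Deoxycorticosterone secreted by human adrenal H295R cells quantified by HPLC-MS/MS after 48 h chemical exposure (0.1% DMSO), following 48 h 10 uM forskolin prestimulation. Concentrations not filtered by MTT-derived MTC; bidirectional fitting.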
# [8] = system: Sodium/Iodide Symporter (NIS), SLC5A5 (gene 6528); test: CPHEA_Stoker_NIS_Inhibition_RAIU: CPHEA's Radioactive Iodide Uptake (RAIU) Assay for Sodium/Iodide Symporter (NIS) Inhibition, Stoker and Laws Labs (AID 2283841)
# In short: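 HEK293T cells stably expressing human NIS (hNIS-HEK293T-EPA) were exposed to test chemicals at 0.001–100uM (0.5% final DMSO) with 125I at a final 329pM in HBSS/10mM HEPES pH 7.4. After 2 hours at room temperature and ice-cold washes, intracellular 125I was counted as CPM and normalized to DMSO wells.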
# [9] = molecular target: mouse Peroxisome Proliferator-activated Receptor gamma (PPARg), Pparg (gene 19016) (UniProt P37238); test: ATG_mPPARg_XSP2: Attagene TRANS-FACTORIAL Multi-Species (XSP2) HepG2 Assay for mouse Peroxisome Proliferator-activated Receptor gamma (PPARg) (AID 2283830);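 note: hits are gains in reporter mRNA above DMSO so AC50 marks activation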
# In short: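 HepG2 cells transiently transfected with GAL4-UAS reporter units for chimeric NR-Gal4 proteins including mouse PPARg, exposed 24 h; medium contained 3 nM 6-alpha-fluorotestosterone and 1.5 nM norgestrel. Reporter mRNA quantified by RT-PCR, HpaI digestion and capillary electrophoresis, vs DMSO.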
# [10] = molecular target: Nuclear receptor subfamily 1 group I member 2 (Mus musculus) (UniProt O54915); test: ATG_mPXR_XSP2: Attagene TRANS-FACTORIAL Multi-Species (XSP1) HepG2 Assay for mouse Pregnane X Receptor (PXR) (AID 2283831)
# In short: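 HepG2 cells transiently transfected with GAL4-UAS reporter units expressing chimeric NR-GAL4 proteins; reporter mRNA measured 24 h after dosing by RT-PCR with 6-FAM labelling and capillary electrophoresis, gain of signal relative to DMSO.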
# [11] = system: zebrafish Peroxisome Proliferator-activated Receptor gamma (PPARg), gene 557037; test: ATG_zfPPARg_XSP2: Attagene TRANS-FACTORIAL Multi-Species (XSP2) HepG2 Assay for zebrafish Peroxisome Proliferator-activated Receptor gamma (PPARg) (AID 2283833);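 note: actives increase reporter signal over DMSO so AC50 reflects activation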
# In short: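 HepG2 cells transiently transfected with GAL4-UAS reporter units expressing a zebrafish PPARg–GAL4 chimera; compound exposure 24 h. Reporter mRNA quantified by RT-PCR with fluorescent labelling and capillary electrophoresis; gain of signal fitted relative to DMSO baseline.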
# [12] = system: turtle Thyroid Hormone Receptor, alpha (TRa), gene 101949057; test: ATG_trTRa_XSP2: Attagene TRANS-FACTORIAL Multi-Species (XSP1) HepG2 Assay for turtle Thyroid Hormone Receptor, alpha (TRa) (AID 2283834);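 note: hits raise reporter mRNA over the DMSO baseline so AC50 marks activators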
# In short: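 HepG2 cells transiently transfected with multiplexed GAL4-UAS reporter units expressing chimeric NR-Gal4 proteins were dosed for 24 hours. Reporter mRNA was quantified by RT-PCR with 6-FAM labelling and capillary electrophoresis, gain of signal scored against DMSO.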
# [13] = ATG_M_61_XSP2: Attagene TRANS-FACTORIAL Multi-Species (XSP2) HepG2 Assay for M61 Transcription Factor (Internal Marker) (AID 2283835; active = hit-call score of the fitted dose curve at least 0.9, where 1 is the maximum; inactive = score below 0.9;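 note: reporter mRNA of an internal background marker read by RT-PCR and capillary electrophoresis; active means a rise in signal above the DMSO baseline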)
# In short: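 First, HepG2 cells are transfected with reporter units under GAL4-UAS control. Next, chemicals are applied for 24 h. Then total RNA is reverse-transcribed, amplified, fluorescently labelled and sized by capillary electrophoresis, with gain of signal scored against DMSO.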
# [14] = molecular target: frog Thyroid hormone Receptor alpha (TRa), thra-a (gene 397942) (UniProt P15204); test: ATG_frTRa_XSP2: Attagene TRANS-FACTORIAL Multi-Species (XSP2) HepG2 Assay for frog Thyroid hormone Receptor alpha (TRa) (AID 2283839)
# In short: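 HepG2 cells transiently transfected with multiplexed GAL4-UAS reporter units expressing chimeric frog TRα-Gal4; reporter mRNA read 24 h after dosing by RT-PCR, FAM-labelled primer extension, HpaI digest and capillary electrophoresis. Gain of signal fitted versus DMSO.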
# Chain of frog Thyroid hormone Receptor alpha (TRa), thra-a (gene 397942) (P15204 whole entry, looked up, the tested form may be a part): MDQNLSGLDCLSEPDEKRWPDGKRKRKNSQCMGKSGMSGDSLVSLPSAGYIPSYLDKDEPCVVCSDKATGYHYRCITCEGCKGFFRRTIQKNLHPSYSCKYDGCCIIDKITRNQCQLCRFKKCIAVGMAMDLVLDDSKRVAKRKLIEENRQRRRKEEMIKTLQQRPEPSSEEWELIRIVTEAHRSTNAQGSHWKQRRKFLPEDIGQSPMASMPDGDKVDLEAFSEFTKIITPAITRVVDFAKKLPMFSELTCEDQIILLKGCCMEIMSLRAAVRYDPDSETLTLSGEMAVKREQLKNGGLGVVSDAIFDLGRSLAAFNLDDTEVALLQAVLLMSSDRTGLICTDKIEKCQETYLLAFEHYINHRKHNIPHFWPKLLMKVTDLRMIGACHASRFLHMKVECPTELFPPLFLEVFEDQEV
# Chain of Nuclear receptor subfamily 1 group I member 2 (Mus musculus) (O54915 whole entry, looked up, the tested form may be a part): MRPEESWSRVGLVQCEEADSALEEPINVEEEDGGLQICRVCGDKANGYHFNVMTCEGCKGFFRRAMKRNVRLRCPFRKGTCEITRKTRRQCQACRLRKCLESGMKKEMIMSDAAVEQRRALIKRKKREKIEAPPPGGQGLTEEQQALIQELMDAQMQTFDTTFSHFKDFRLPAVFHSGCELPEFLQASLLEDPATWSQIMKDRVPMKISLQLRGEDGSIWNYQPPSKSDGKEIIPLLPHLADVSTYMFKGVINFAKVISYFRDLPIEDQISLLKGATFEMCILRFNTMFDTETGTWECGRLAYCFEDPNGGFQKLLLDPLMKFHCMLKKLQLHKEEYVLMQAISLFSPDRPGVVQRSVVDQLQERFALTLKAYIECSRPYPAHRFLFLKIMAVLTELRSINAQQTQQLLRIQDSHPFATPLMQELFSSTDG
# Chain of mouse Peroxisome Proliferator-activated Receptor gamma (PPARg), Pparg (gene 19016) (P37238 whole entry, looked up, the tested form may be a part): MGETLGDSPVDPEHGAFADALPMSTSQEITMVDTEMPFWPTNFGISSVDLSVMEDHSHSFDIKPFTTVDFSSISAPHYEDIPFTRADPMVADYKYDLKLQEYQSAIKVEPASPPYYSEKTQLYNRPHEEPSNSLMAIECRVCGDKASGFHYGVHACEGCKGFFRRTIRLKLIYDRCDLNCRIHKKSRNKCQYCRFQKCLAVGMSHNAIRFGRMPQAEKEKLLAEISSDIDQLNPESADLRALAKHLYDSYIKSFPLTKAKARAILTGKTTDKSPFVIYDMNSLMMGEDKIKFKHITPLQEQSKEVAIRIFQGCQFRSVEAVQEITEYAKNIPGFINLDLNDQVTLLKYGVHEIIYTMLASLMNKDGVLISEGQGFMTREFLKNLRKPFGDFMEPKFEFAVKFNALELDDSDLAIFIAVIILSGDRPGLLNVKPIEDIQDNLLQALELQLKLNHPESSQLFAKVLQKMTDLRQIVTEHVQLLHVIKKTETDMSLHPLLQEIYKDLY
compound,measurement,setting,value
CC(C)(O)c1ccc(CNC(=O)c2cccnc2Oc2ccc3nonc3c2)cc1,outcome,[1],inactive
same,outcome,[2],inactive
same,outcome,[3],inactive
same,outcome,[4],inactive
same,AC50,[5],61.8 µM (active)
same,outcome,[6],inactive
same,AC50,[7],0.0934 µM (active)
CN(C)c1ccc(C(=C2C=CC(=[N+](C)C)C=C2)c2ccc(N(C)C)cc2)cc1,AC50,[8],17.4 µM (active)
same,AC50,[1],5.35 µM (active)
CN1C(=O)N(c2ccccc2Br)Cc2cnc(Nc3ccc4c(c3)OCC(CO)O4)nc21 (centres undefined),outcome,[8],inactive
same,outcome,[1],inactive
Cc1c2ccccc2c(C)c2c1ccc1ccccc12,AC50,[9],16.6 µM (active)
same,AC50,[10],18.3 µM (active)
same,outcome,[11],inactive
same,AC50,[12],39.9 µM (active)
same,outcome,[13],inactive
same,outcome,[14],inactive
same,outcome,[8],inactive
same,outcome,[1],inactive
O=c1[nH]sc2ccccc12,outcome,[8],inactive
same,outcome,[1],inactive
Cc1cc2c(cc1C(F)(F)F)N(C(=O)Nc1ccc(Oc3cccnc3C)nc1)CC2,outcome,[8],inactive
same,AC50,[1],8.93 µM (active)
CCCCCCCCOC(=O)c1cc(O)c(O)c(O)c1,outcome,[8],inactive
same,outcome,[1],inactive
CN(C)C(=O)C1(N2CCCCC2)CCN(CC[C@@]2(c3ccc(Cl)c(Cl)c3)CN(C(=O)c3ccccc3)CCO2)CC1,outcome,[8],inactive
same,outcome,[1],inactive
O=C1c2ccccc2C(=O)N1CCc1noc(-c2ccc(CN3CCCCCC3)s2)n1,outcome,[8],inactive
same,AC50,[1],11.5 µM (active)
